Among all 5,500 compounds or so, about 2,000 (36%) were called active. Inconclusive results (about 18%) are left out. No stated cut-off is given here; in the data, active means normalized growth mostly below about 0.91 (no sharp cut-off); inconclusive means no clear call, values can overlap the other calls; inactive means mostly above about 0.92. Some of the results follow.
Test: chemical genetic growth profiling, strain panel (AID 1159580);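 further: tested at 20 µM; growth read once vehicle control cultures reached saturation at 30 °C; 1 = growth at the plate median or of vehicle wells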
Settings: growth OD

Measured: normalized growth

CN[C@@H](C)[C@@H](O)c1ccccc1
inactive: S. cerevisiae deletion strains, locus YKL068W, stronger effect = lower value 0.978 | S. cerevisiae deletion strains, locus YKL085W, strain MDH1 (second series), stronger effect = lower value 0.992 | S. cerevisiae deletion strains, locus YKL085W, strain MDH1, stronger effect = lower value 0.992 | S. cerevisiae deletion strains, locus YKL160W, strain elf1, stronger effect = lower value 0.968 | S. cerevisiae deletion strains, locus YKL190W, strain CNB1, stronger effect = lower value 0.998 | S. cerevisiae deletion strains, locus YKR001C, strain vps1, stronger effect = lower value 0.978 | S. cerevisiae deletion strains, locus YKR026C, strain gcn3, stronger effect = lower value 0.994 | S. cerevisiae deletion strains, locus YKR091W, strain srl3, stronger effect = lower value 1 | S. cerevisiae deletion strains, locus YLL001W, strain dnm1, stronger effect = lower value 1.01 | S. cerevisiae deletion strains, locus YLL026W, stronger effect = lower value 1.01 | S. cerevisiae deletion strains, locus YLL041C, strain sdh2, stronger effect = lower value 1 | S. cerevisiae deletion strains, locus YLR027C, strain aat2, stronger effect = lower value 1 | S. cerevisiae deletion strains, locus YLR039C, strain RIC1, stronger effect = lower value 0.966 | S. cerevisiae deletion strains, locus YLR058C, strain SHM2, stronger effect = lower value 0.988 | S. cerevisiae deletion strains, locus YLR102C, strain apc9, stronger effect = lower value 0.99 | S. cerevisiae deletion strains, locus YLR113W, strain HOG1, stronger effect = lower value 0.984 | S. cerevisiae deletion strains, locus YLR221C, strain rsa3, stronger effect = lower value 0.994 | S. cerevisiae deletion strains, locus YLR258W, strain gsy2, stronger effect = lower value 0.981 | S. cerevisiae deletion strains, locus YLR262C, strain YPT6 (second series), stronger effect = lower value 1.01 | S. cerevisiae deletion strains, locus YLR262C, strain YPT6, stronger effect = lower value 0.914 | S. cerevisiae deletion strains, locus YLR268W, strain sec22, stronger effect = lower value 0.983 | S. cerevisiae deletion strains, locus YLR320W, strain mms22, stronger effect = lower value 0.985 | S. cerevisiae deletion strains, locus YLR330W, strain CHS5, stronger effect = lower value 0.987 | S. cerevisiae deletion strains, locus YLR342W, strain FKS1 (second series), stronger effect = lower value 0.99 | S. cerevisiae deletion strains, locus YLR342W, strain FKS1, stronger effect = lower value 1.01 | S. cerevisiae deletion strains, locus YLR357W, strain rsc2, stronger effect = lower value 0.972 | S. cerevisiae deletion strains, locus YLR370C, strain arc18, stronger effect = lower value 0.982 | S. cerevisiae deletion strains, locus YLR371W, strain rom2, stronger effect = lower value 0.981 | S. cerevisiae deletion strains, locus YLR384C, strain iki3, stronger effect = lower value 0.993 | S. cerevisiae deletion strains, locus YLR418C, strain cdc73, stronger effect = lower value 1.02 | S. cerevisiae deletion strains, locus YML016C, strain PPZ1, stronger effect = lower value 0.987 | S. cerevisiae deletion strains, locus YML032C, strain rad52, stronger effect = lower value 0.979 | S. cerevisiae deletion strains, locus YML120C, strain ndi1, stronger effect = lower value 1.01 | S. cerevisiae deletion strains, locus YML124C, strain tub3, stronger effect = lower value 0.99 | S. cerevisiae deletion strains, locus YMR058W, strain fet3, stronger effect = lower value 1.01 | S. cerevisiae deletion strains, locus YMR078C, strain ctf18, stronger effect = lower value 0.985 | S. cerevisiae deletion strains, locus YMR125W, strain sto1, stronger effect = lower value 0.985 | S. cerevisiae deletion strains, locus YMR129W, stronger effect = lower value 0.976 | S. cerevisiae deletion strains, locus YMR205C, strain PFK2, stronger effect = lower value 0.984 | S. cerevisiae deletion strains, locus YMR223W, strain ubp8, stronger effect = lower value 0.985 | S. cerevisiae deletion strains, locus YMR231W, strain pep5, stronger effect = lower value 0.998 | S. cerevisiae deletion strains, locus YMR263W, strain SAP30, stronger effect = lower value 1.01 | S. cerevisiae deletion strains, locus YMR307W, strain GAS1, stronger effect = lower value 0.881 | S. cerevisiae deletion strains, locus YNL067W, strain RPL9B, stronger effect = lower value 1.04 | S. cerevisiae deletion strains, locus YNL071W, strain lat1, stronger effect = lower value 1.01 | S. cerevisiae deletion strains, locus YNL183C, strain NPR1, stronger effect = lower value 0.978 | S. cerevisiae deletion strains, locus YNL209W, strain ssb2, stronger effect = lower value 0.978 | S. cerevisiae deletion strains, locus YNL233W, strain BNI4, stronger effect = lower value 1.05 | S. cerevisiae deletion strains, locus YNL248C, strain rpa49, stronger effect = lower value 0.986 | S. cerevisiae deletion strains, locus YNL250W, strain rad50, stronger effect = lower value 0.99 | S. cerevisiae deletion strains, locus YNL271C, strain bni1, stronger effect = lower value 0.976 | S. cerevisiae deletion strains, locus YNL298W, strain CLA4, stronger effect = lower value 0.97 | S. cerevisiae deletion strains, locus YNL307C, strain MCK1, stronger effect = lower value 0.992 | S. cerevisiae deletion strains, locus YNL322C, strain KRE1 (second series), stronger effect = lower value 0.977 | S. cerevisiae deletion strains, locus YNR049C, strain mso1, stronger effect = lower value 0.998 | S. cerevisiae deletion strains, locus YNR052C, strain pop2, stronger effect = lower value 0.997 | S. cerevisiae deletion strains, locus YOL006C, strain TOP1, stronger effect = lower value 1.07 | S. cerevisiae deletion strains, locus YOL012C, strain htz1 1.99 | S. cerevisiae deletion strains, locus YOL147C, strain pex11, stronger effect = lower value 0.993 | S. cerevisiae deletion strains, locus YOR001W, strain rrp6, stronger effect = lower value 0.997 | S. cerevisiae deletion strains, locus YOR061W, strain CKA2, stronger effect = lower value 0.971 | S. cerevisiae deletion strains, locus YOR069W, strain VPS5, stronger effect = lower value 0.986 | S. cerevisiae deletion strains, locus YOR070C, strain gyp1, stronger effect = lower value 0.984 | S. cerevisiae deletion strains, locus YOR080W, strain dia2, stronger effect = lower value 0.994 | S. cerevisiae deletion strains, locus YOR083W, strain WHI5, stronger effect = lower value 0.961 | S. cerevisiae deletion strains, locus YOR106W, strain vam3, stronger effect = lower value 1.01 | S. cerevisiae deletion strains, locus YOR136W, strain idh2, stronger effect = lower value 0.991 | S. cerevisiae deletion strains, locus YOR144C, strain elg1, stronger effect = lower value 0.987 | S. cerevisiae deletion strains, locus YOR184W, strain ser1, stronger effect = lower value 0.987 | S. cerevisiae deletion strains, locus YOR231W, strain MKK1, stronger effect = lower value 0.98 | S. cerevisiae deletion strains, locus YOR265W, strain rbl2, stronger effect = lower value 1 | S. cerevisiae deletion strains, locus YOR270C, strain vph1, stronger effect = lower value 1.04 | S. cerevisiae deletion strains, locus YOR290C, strain snf2, stronger effect = lower value 0.972 | S. cerevisiae deletion strains, locus YOR316C, strain cot1, stronger effect = lower value 0.986 | S. cerevisiae deletion strains, locus YPL051W, strain arl3, stronger effect = lower value 0.99 | S. cerevisiae deletion strains, locus YPL078C, strain atp4, stronger effect = lower value 1.02 | S. cerevisiae deletion strains, locus YPL106C, strain sse1, stronger effect = lower value 0.937 | S. cerevisiae deletion strains, locus YPL240C, strain hsp82, stronger effect = lower value 0.993 | S. cerevisiae deletion strains, locus YPL241C, strain CIN2, stronger effect = lower value 0.979 | S. cerevisiae deletion strains, locus YPL256C, strain CLN2, stronger effect = lower value 1.03 | S. cerevisiae deletion strains, locus YPR119W, strain clb2, stronger effect = lower value 0.983 | S. cerevisiae deletion strains, locus YPR141C, strain kar3, stronger effect = lower value 0.989 | S. cerevisiae deletion strains, locus YPR163C, strain tif3, stronger effect = lower value 0.989 | S. cerevisiae deletion strains, locus YPR167C, strain met16, stronger effect = lower value 0.988 | S. cerevisiae deletion strains, strain wtn01, stronger effect = lower value 1 | S. cerevisiae strains, strain wild type, stronger effect = lower value 0.987
